Assay results taken from PubChem BioAssay (NCATS).
Several values for one entry are separate records, joined by “and”; a condition that tells them apart may be missing. Identical values can stand only once. Inconclusive results are not listed. Activity calls are given as the source filed them. Unless noted, calls follow the shape of the dose curve; as a rule, active = well fitted curve in the direction sought with a large enough effect; inconclusive = small, poorly fitted or top-dose-only effect, or another doubt; inactive = no such curve, though single readings can be large; an effect the other way counts as inactive or inconclusive.

Tests used:
[1] = qHTS assay for small molecule disruptors of the mitochondrial membrane potential - 1 hr assay (AID 651754; calls by dose curve; also: % is scaled to controls: 0 for no effect and ±100 for the full control effect; nearly all actives have a fitted effect of over 35% in size)
Outline: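 HepG2 cells, attached overnight at 37C, were exposed to compound or DMSO vehicle for 1 hr at 37C, 5% CO2, then stained with Mito-MPS dye for 30 min. Red aggregate versus green monomer fluorescence reports membrane potential.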

[2] = qHTS assay for small molecule disruptors of the mitochondrial membrane potential - 5 hr assay (AID 651755; calls by dose curve; also: % is scaled to controls: 0 for no effect and ±100 for the full control effect; nearly all actives have a fitted effect of over 40% in size)
Outline: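 HepG2, 2,000 cells/well, overnight attach; cpd or DMSO 5 hr, 37C/5% CO2; Mito-MPS 30 min 37C; fluor 490/535 + 540/590 nm.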

[3] = target: Tumor necrosis factor (Homo sapiens) (UniProt P01375); assay: qHTS assay to identify small molecules that stimulate Tumor Necrosis Factor-alpha (TNF-alpha) secretion (AID 651757; active = well fitted curve in the direction sought with a large enough effect in the signal ratio; the % refers to the signal ratio; also: 0% is about no effect)
Outline: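 THP-1 cells were exposed to compounds for 17 hrs at 37 C, after which secreted TNF-alpha was measured by homogeneous HTRF (TR-FRET) using cryptate- and XL665-labeled anti-TNF-alpha antibodies, read after 3 hr at room temperature.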

[4] = qHTS assay to identify small molecules that stimulate interleukin-8 (IL-8) secretion (AID 651758; active = well fitted activation curve with a large enough effect in the signal ratio; the % refers to the signal ratio; also: 0% is about no effect)
Outline: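 Secreted IL-8 measured by TR-FRET sandwich (cryptate and XL665 antibodies) from THP-1 cells exposed to compound overnight (16 hrs, 37 C).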

[5] = qHTS assay for environmental chemicals that activate the Aryl hydrocarbon Receptor (AhR) signaling pathway (AID 651777); conditions: 1A2-DRE human hepatoma cells, luciferase, 24 h; activation: hits give high values; also: % of control where 0% means no effect; nearly all actives have a fitted effect of over 15% in size
Outline: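 Human hepatoma 1A2-DRE cells, stably carrying a dioxin response element and CYP1A2 promoter driving luciferase, were exposed to compounds for 24 hr at 37 C and 5% CO2. Luciferase signal was then read after 30 min One-Glo at room temperature.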

[6] = target: Peroxisome proliferator-activated receptor alpha (Homo sapiens) (UniProt Q07869); assay: qHTS assay for small molecule agonists of the peroxisome proliferator-activated receptor alpha (PPARalpha) signaling pathway (AID 651778); conditions: PathHunter PPARalpha complementation, chemiluminescence, 6 h; hits give high values; also: % of control where 0% means no effect
Outline: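 Chemiluminescence from complemented enzyme reported PPARalpha activation in cells after 6 hr of compound treatment at 37 C. The detection reagent was incubated for 60 min at room temperature, and compounds were scored as agonists.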

[7] = qHTS assay for small molecule agonists of the antioxidant response element (ARE) signaling pathway measured by Nrf2-dependant transcriptional activity (AID 720636; active = well fitted curve in the direction sought with a large enough effect in the repeat runs; an effect the other way counts as inactive or inconclusive; also: % of control where 0% means no effect)
Outline: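 ARE-luc HepG2 cells carrying an Nrf2-responsive luciferase reporter were plated in medium with 1% dialyzed FBS, left 6 hr at 37 C to attach, then exposed to compound for 16 hr. Luciferase luminescence was read after ONE-Glo addition.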

[8] = qHTS assay for small molecule antagonists of the retinoid-related orphan receptor gamma (ROR-gamma) signaling pathway - cell viability counter screen (AID 720652; active = well fitted curve in the direction sought with a large enough effect in the repeat runs; an effect the other way counts as inactive or inconclusive;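 also: series mostly up to about 92 µM; compound exposure lasted 16 hr before ATP read; % is scaled to controls: 0 for no effect and ±100 for the full control effect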)
Outline: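 Counter screen in CHO cells carrying TET-inducible ROR-gamma and an ROR response element-luciferase reporter; cells plated 5 hr, compound pinned, doxycycline added, then 16 hr at 37 C. Viability read as intracellular ATP by CellTiter-Glo luminescence.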

[9] = qHTS assay for small molecule agonists of the antioxidant response element (ARE) signaling pathway measured by Nrf2-dependant transcriptional activity - cell viability counter screen (AID 720653; active = well fitted curve in the direction sought with a large enough effect in the repeat runs; an effect the other way counts as inactive or inconclusive; also: % is scaled to controls: 0 for no effect and ±100 for the full control effect); conditions: ARE-bla HepG2 viability, CellTiter-Glo ATP luminescence, 16 h; hits give low values
Outline: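 Cytotoxicity counter screen: intracellular ATP quantified by CellTiter-Glo luminescence in the same ARE-bla HepG2 plates, after 16 h compound exposure and a 2 h beta-lactamase substrate step.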

[10] = qHTS assay for cell viability of HEK293 cells (AID 743288); conditions: ATP luminescence (CellTiter-Glo), 18 h, hits give low values; also: % is scaled to controls: 0 for no effect and ±100 for the full control effect; nearly all actives have a fitted effect of over 50% in size
Outline: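 HEK293 parental, 2,000 cells/well; ≥5 h pre-incubation 37 C; pintool compound addition; 18 h, 37 C; CellTiter-Glo 30 min RT; luminescence read.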

[11] = qHTS assay for cell viability of the p53RE-bla HCT-116 cell line (AID 743292); also: % is scaled to controls: 0 for no effect and ±100 for the full control effect; nearly all actives have a fitted effect of over 55% in size
Outline: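 CellSensor p53RE-bla HCT-116 cells, 4,000/well, preincubated 5 h at 37 C, then exposed to compounds in DMSO for 16 h at 37 C. Viability read as CellTiter-Glo luminescence (intracellular ATP) after 30 min at room temperature.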

[12] = target: Nuclear receptor subfamily 1 group I member 2 (Rattus norvegicus) (UniProt Q9R1A7); assay: qHTS assay for small molecule activators of the rat pregnane X receptor (rPXR) signaling pathway (AID 651751; call rule not given here; also: 0% is about no effect); conditions: rPXR reporter cells, luciferase (One-Glo), 24 h
[13] = qHTS assay for small molecule activators of the human pregnane X receptor (PXR) signaling pathway (AID 720659; call rule not given here; also: 0% is about no effect)
[14] = target: Nuclear receptor ROR-gamma (Homo sapiens) (UniProt P51449); assay: qHTS assay for small molecule antagonists of the retinoid-related orphan receptor gamma (ROR-gamma) signaling pathway (AID 651802); also: series mostly up to about 92 µM; % is scaled to controls: 0 for no effect and ±100 for the full control effect; nearly all actives have a fitted effect of over 60% in size
Outline: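 CHO cells carrying TET-inducible ROR-gamma and an ROR response element–luciferase reporter were exposed to compound, then induced with doxycycline. After 16hr at 37C, luminescence was read; lower signal indicates antagonism.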

Nuclear receptor subfamily 1 group I member 2 (Rattus norvegicus), sequence (Q9R1A7 whole entry, looked up): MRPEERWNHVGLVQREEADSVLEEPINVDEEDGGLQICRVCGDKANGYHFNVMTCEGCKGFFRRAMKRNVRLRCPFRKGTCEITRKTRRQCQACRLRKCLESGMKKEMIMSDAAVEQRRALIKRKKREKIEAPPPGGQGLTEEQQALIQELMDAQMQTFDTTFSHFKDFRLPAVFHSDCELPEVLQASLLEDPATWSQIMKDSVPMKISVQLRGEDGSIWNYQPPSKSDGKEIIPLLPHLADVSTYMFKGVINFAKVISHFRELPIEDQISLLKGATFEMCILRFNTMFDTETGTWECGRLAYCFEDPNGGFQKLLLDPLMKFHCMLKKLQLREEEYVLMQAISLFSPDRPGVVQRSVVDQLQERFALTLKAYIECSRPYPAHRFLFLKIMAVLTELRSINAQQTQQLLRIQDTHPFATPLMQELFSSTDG
Nuclear receptor ROR-gamma (Homo sapiens), sequence (P51449 whole entry, looked up): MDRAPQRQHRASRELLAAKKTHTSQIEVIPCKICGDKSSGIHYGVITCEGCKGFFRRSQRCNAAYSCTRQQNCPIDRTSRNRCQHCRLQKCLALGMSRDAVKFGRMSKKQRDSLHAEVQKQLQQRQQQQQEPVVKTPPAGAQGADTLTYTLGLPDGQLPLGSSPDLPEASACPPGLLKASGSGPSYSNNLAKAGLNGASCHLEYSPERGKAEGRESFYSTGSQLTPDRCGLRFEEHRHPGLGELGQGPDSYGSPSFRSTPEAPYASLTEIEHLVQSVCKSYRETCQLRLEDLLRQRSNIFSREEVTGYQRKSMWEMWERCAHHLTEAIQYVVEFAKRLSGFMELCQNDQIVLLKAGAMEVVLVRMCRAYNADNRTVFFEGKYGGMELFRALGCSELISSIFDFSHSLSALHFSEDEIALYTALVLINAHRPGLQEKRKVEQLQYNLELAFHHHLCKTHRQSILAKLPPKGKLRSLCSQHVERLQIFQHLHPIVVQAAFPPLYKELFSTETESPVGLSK
Peroxisome proliferator-activated receptor alpha (Homo sapiens), sequence (Q07869 whole entry, looked up): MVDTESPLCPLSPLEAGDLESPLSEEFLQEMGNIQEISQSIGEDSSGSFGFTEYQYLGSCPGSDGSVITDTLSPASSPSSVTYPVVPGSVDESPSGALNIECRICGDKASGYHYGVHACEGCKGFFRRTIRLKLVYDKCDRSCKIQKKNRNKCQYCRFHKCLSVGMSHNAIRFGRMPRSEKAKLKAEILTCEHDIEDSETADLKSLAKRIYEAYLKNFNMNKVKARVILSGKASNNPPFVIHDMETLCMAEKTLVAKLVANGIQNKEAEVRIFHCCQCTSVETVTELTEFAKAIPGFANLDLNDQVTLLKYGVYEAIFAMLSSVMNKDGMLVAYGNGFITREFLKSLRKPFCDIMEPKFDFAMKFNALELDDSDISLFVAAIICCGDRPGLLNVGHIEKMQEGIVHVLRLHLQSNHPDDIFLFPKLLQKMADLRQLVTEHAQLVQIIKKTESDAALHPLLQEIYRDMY
Tumor necrosis factor (Homo sapiens), sequence (P01375 whole entry, looked up): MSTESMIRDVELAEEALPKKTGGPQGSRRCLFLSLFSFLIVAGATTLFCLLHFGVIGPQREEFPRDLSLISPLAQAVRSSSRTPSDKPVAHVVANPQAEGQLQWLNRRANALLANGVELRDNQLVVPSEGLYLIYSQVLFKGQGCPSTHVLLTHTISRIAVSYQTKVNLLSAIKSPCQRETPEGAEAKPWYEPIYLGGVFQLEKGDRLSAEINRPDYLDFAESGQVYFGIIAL

Cc1cc(C)c(N)cc1C
inactive: Potency [1] | Potency [2] | Potency [3] | Potency [4] | activation [5] 1.62% | max response [6] -4.75% | outcome [7] | Potency [8] | max response [9] 7.8% | max response [10] -5.87% | Potency [11] | max response [12] 3.48% | outcome [13]

O=C1CCCCC1
inactive: Potency [1] | Potency [2] | Potency [3] | Potency [4] | activation [5] -0.681% | max response [6] -2.26% | Potency [14] | outcome [7] | Potency [8] | max response [9] 5.45% | max response [10] -3.35% | Potency [11] | max response [12] 2.79% | outcome [13]

Nc1ccc(F)cc1F
inactive: Potency [1] | Potency [2] | Potency [3] | Potency [4] | activation [5] -1.74% | max response [6] 7.65% | Potency [14] | outcome [7] | max response [9] -3.09% | max response [10] -2.02% | Potency [11] | max response [12] 3.66% | outcome [13]

COC(=O)CC#N
inactive: Potency [1] | Potency [2] | Potency [3] | Potency [4] | activation [5] -0.763% | max response [6] -2.71% | Potency [14] | outcome [7] | Potency [8] | max response [9] -4.65% | max response [10] 6.11% | Potency [11] | max response [12] -1.86% | outcome [13]

NC(=O)/N=N/C(N)=O
inactive: Potency [1] | Potency [2] | Potency [3] | Potency [4] | activation [5] -0.307% | max response [6] -8.1% | Potency [14] | outcome [7] | max response [9] 19.2% | max response [10] 1.54% | Potency [11] | max response [12] -0.787% | outcome [13]

Cc1cccc([N+](=O)[O-])c1C(=O)O
inactive: Potency [1] | Potency [2] | Potency [3] | Potency [4] | activation [5] -0.538% | max response [6] 4.5% | Potency [14] | outcome [7] | Potency [8] | max response [9] 0.554% | max response [10] -0.404% | Potency [11] | max response [12] 12.6% | outcome [13]

Cc1ccc2cccnc2c1
inactive: Potency [1] | Potency [2] | Potency [3] | Potency [4] | activation [5] 0.306% | max response [6] -8.31% | Potency [14] | outcome [7] | Potency [8] | max response [9] 0.459% | max response [10] 6.13% | Potency [11] | max response [12] -2.67%

CCCCCNCCCCC
inactive: Potency [1] | Potency [2] | Potency [3] | Potency [4] | activation [5] 0.294% and -0.372% | max response [6] -4.45% and 0.112% | Potency [14] | outcome [7] | Potency [8] | max response [9] -0.347% and -3.31% | max response [10] 0.935% and 1.64% | Potency [11] | max response [12] 7.61% and 1.33% | outcome [13]

C=CC(=O)NC(C)C
inactive: Potency [1] | Potency [2] | Potency [3] | Potency [4] | activation [5] -0.429% | max response [6] -6.08% | outcome [7] | Potency [8] | max response [9] -7.91% | max response [10] -0.14% | Potency [11] | max response [12] 3.94% | outcome [13]

C=Cc1ccccn1
inactive: Potency [1] | Potency [2] | Potency [3] | Potency [4] | activation [5] 0.147% | max response [6] 0.108% | Potency [14] | outcome [7] | Potency [8] | max response [9] -6.91% | max response [10] 3.38% | Potency [11] | max response [12] 2.42% | outcome [13]

Cc1cccc(C)c1[N+](=O)[O-]
inactive: Potency [1] | Potency [2] | Potency [3] | Potency [4] | activation [5] -1.35% and 15.8% | max response [6] 0.937% and 0.387% | Potency [14] | outcome [7] | Potency [8] | max response [9] -4.95% and -2.18% | Potency [11] | max response [12] 1.64% and 13.2% | outcome [13]

BrC/C=C/CBr
inactive: Potency [1] | Potency [2] | Potency [3] | Potency [4] | activation [5] 0.145% | max response [6] 3.19% | Potency [14] | outcome [7] | Potency [8] | max response [9] -9.49% | max response [10] -11% | Potency [11] | max response [12] -0.603%

CCCCCCCCC
inactive: Potency [1] | Potency [2] | Potency [3] | Potency [4] | activation [5] 0.0249% | max response [6] -0.317% | Potency [14] | outcome [7] | Potency [8] | max response [9] 3.15% | max response [10] 9.61% | Potency [11] | max response [12] 3.91% | outcome [13]

O=C(O)c1c(Cl)cccc1Cl
inactive: Potency [1] | Potency [2] | Potency [3] | Potency [4] | activation [5] -0.92% | max response [6] 0.175% | Potency [14] | outcome [7] | Potency [8] | max response [9] -7.83% | max response [10] -0.226% | Potency [11] | max response [12] -2.07% | outcome [13]

CNc1ccccc1
inactive: Potency [1] | Potency [2] | Potency [3] | Potency [4] | activation [5] 1.11% | max response [6] -7.07% | Potency [14] | outcome [7] | max response [9] -0.57% | max response [10] -6.52% | Potency [11] | max response [12] 4.02% | outcome [13]

Cc1ccc2ccccc2c1[N+](=O)[O-]
inactive: Potency [1] | Potency [2] | Potency [3] | Potency [4] | activation [5] 1.24% | max response [6] 5.72% | Potency [14] | outcome [7] | max response [9] 14.1% | Potency [11] | max response [12] -2.23% | outcome [13]
